# According to PubChem BioAssay AID2235 (The Scripps Research Institute Molecular Screening Center, 2010):
# Screen size: about 320,000 compounds; about 2,800 (0.88%) were called active.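 How the source made its calls: active means inhibition above the mean inhibition of all tested compounds plus 3 SD, computed separately for each screening campaign (cut at about 15% in these data); inactive means the rest.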 The sample as a whole holds a higher share of actives than the screen did.
# Molecular target: Serine/threonine-protein phosphatase PP1-alpha catalytic subunit (Homo sapiens) (UniProt P62136)
# Assay: inhibition of human PP1 catalytic subunit – biochemical, fluorescence, OMFP substrate, single point, counter-screen for PP5 inhibitor project, primary screen (AID 2235)
# Conditions: purified PP1alpha, at 6.7 µM, active compounds read high
# Sequence of Serine/threonine-protein phosphatase PP1-alpha catalytic subunit (Homo sapiens) (P62136 whole entry, looked up): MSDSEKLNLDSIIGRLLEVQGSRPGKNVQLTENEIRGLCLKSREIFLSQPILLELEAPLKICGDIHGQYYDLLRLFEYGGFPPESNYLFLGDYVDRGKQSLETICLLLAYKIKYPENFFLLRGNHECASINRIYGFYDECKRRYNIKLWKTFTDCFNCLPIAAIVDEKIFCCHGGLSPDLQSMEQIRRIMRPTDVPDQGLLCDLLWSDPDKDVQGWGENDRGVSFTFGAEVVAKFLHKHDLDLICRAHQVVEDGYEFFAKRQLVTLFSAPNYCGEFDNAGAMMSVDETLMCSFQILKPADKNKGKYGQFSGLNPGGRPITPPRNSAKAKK
row,Compound,inhibition
1,Cc1nn(C)cc1CNC(=O)Nc1ccc(Cl)cc1,-6.68% (inactive)
2,Cc1cc(C)c(C(N)=O)c(Cl)n1,-1.75% (inactive)
3,Cc1cc(C)cc(NC(=O)NCc2ccccn2)c1,-2.05% (inactive)
4,C=CCOc1cccc(C2C(C(=O)c3ccc(C)o3)=C(O)C(=O)N2CCCn2ccnc2)c1 (configuration not stated),17.4% (active)
5,CN(C(=O)CN(CCO)CC(=O)N(C)C(C)(C)Cc1ccccc1)C(C)(C)Cc1ccccc1,21.1% (active)
6,CCC(=O)OCCNc1nc(-c2ccccc2)nc2ccccc12,0.15% (inactive)
7,C=CCOc1cccc(C2C(C(=O)c3ccc(C)o3)=C(O)C(=O)N2c2nnc(C)s2)c1 (configuration not stated),2.22% (inactive)
8,C=CCSc1nnc(N2C(=O)C(O)=C(C(=O)c3ccco3)C2c2ccc(F)cc2)s1 (configuration not stated),10.6% (inactive)
9,CCn1c(=O)c(C(=O)NCc2ccc3c(c2)OCO3)c(O)c2ccccc21,-4.95% (inactive)
10,CSCc1nnc(NC(=O)c2ccc(S(=O)(=O)N3CCCCC3C)cc2)o1 (configuration not stated),16.8% (active)
11,COc1ccc(NC(=O)CN(C)C(=O)c2cc(C3CC3)nn2-c2ccccc2)cc1,-0.28% (inactive)
12,O=C(CC(c1ccccc1)c1cc(Cl)ccc1O)NCCN1CCOCC1 (configuration not stated),-1.01% (inactive)
13,Cc1ccc2nc(SCC(=O)Nc3cccc4ccccc34)nc(=O)n2c1,-4.71% (inactive)
14,CCOc1ccc(S(=O)(=O)NCc2ccc3c(c2)OCO3)cc1C,1.37% (inactive)
15,COc1ccc(CN2CCNC(=O)C2CC(=O)NCc2cn[nH]c2-c2ccccc2)c(F)c1 (configuration not stated),3.63% (inactive)
16,O=C(N/N=C/C=C/c1ccco1)c1cccs1,-2.08% (inactive)
17,Cc1cc2oc(=O)cc(CN3CCN(S(=O)(=O)c4cccs4)CC3)c2cc1C(C)C,-3.33% (inactive)
18,Cc1ccc(NC(=O)CSc2nnc(COc3ccccc3C)o2)cc1,-4.67% (inactive)
19,CCn1c(SCC(=O)Nc2cc(C)ccc2C)nnc1-c1cnccn1,20.4% (active)
20,CC(C)(C)C(=O)NC(NC(=S)Nc1ccc(S(N)(=O)=O)cc1)C(Cl)(Cl)Cl (configuration not stated),1.25% (inactive)
21,Cc1cccc(COc2ccccc2/C=N/Nc2ccc([N+](=O)[O-])cc2)c1,6.78% (inactive)
22,Cc1ccc(CNC(=O)CCN2C(=O)[C@@H]3Cc4ccccc4CN3C2=O)cc1,3.38% (inactive)
23,Cc1cc(S(=O)(=O)NC2CCCC2)ccc1-n1cnnn1,3.65% (inactive)
24,COCCN(CCOC)S(=O)(=O)c1ccc(/C(O)=C(\C#N)c2nc3ccccc3[nH]2)cc1,-3.73% (inactive)

row,Compound,inhibition
1,CCOc1ccc(NC(=O)CCNC(=O)c2ccc(Br)cc2)cc1,1.21% (inactive)
2,CN(C)/C=C(/C(=O)c1ccc(Cl)cc1)S(=O)(=O)c1ccccc1,0.05% (inactive)
3,N#Cc1c(-c2ccccc2)nc(SCc2cccc(C(F)(F)F)c2)[nH]c1=O,22.1% (active)
4,CSC1=NCCN1C(=O)Cc1cccc2ccccc12,-1.43% (inactive)
5,COc1cccc(/C=N/NC(=O)c2[nH]nc3c2CCc2ccccc2-3)c1O,25% (active)
6,COc1ccc(NCCc2ccccn2)cc1,1.13% (inactive)
7,O=C(N/N=C/c1cc([N+](=O)[O-])ccc1O)/C(=C\c1cccs1)NC(=O)c1ccccc1,19.9% (active)
8,CC(=O)c1ccc(N2CCN(S(=O)(=O)c3c(C)[nH]c(=O)[nH]c3=O)CC2)cc1,-4.3% (inactive)
9,COc1ccc(NC(=O)c2cn(-c3ccccc3)nc2SC)cc1,0.29% (inactive)
10,CNC(=O)C1CCN(S(=O)(=O)c2c(C)noc2/C=C/c2cccc(C)c2)CC1,0.59% (inactive)
11,CC1CCCCN1S(=O)(=O)c1ccc(S(=O)(=O)N(CC(=O)Nc2ccccc2)Cc2cccs2)cc1 (configuration not stated),3.05% (inactive)
12,CCCN(CCC)CCCNC(=O)CNC(=O)c1nn(-c2ccc(OC)cc2)c(=O)c2ccccc12,-4.54% (inactive)
13,O=C(CCC1CCCC1)N=C1SC2CS(=O)(=O)CC2N1Cc1ccccc1 (configuration not stated),5.06% (inactive)
14,O=C(c1ccc(Cl)nc1)N1CCN(S(=O)(=O)c2ccc3c(c2)OCCO3)CC1,1.34% (inactive)
15,O=C(Cc1cccc2ccccc12)NNC(=O)Nc1ccc(Cl)cc1,-1.41% (inactive)
16,Cc1ccc(-c2nn(-c3ccccc3)cc2/C=C2\SC(=S)N(CCCCCC(=O)O)C2=O)o1,23.8% (active)
17,COc1ccc(C(=NN)c2ccc(OC)cc2)cc1,-2.58% (inactive)
18,CN(C)c1ccc(/C=N/Nc2cc(N3CCOCC3)nc(N3CCOCC3)n2)cc1,-2.51% (inactive)
19,Cc1ccc(Nc2nc(CSc3nnnn3-c3ccccc3)cc(=O)[nH]2)cc1,37.6% (active)
20,O=C(O)C(c1ccccc1)N1C(=O)/C(=C\c2ccc(-c3cccc(Cl)c3)o2)SC1=S (configuration not stated),18.4% (active)
21,COc1ccc(/C=C2\SC(=S)N(CCCC(=O)NC3CCCC3)C2=O)cc1OC,3.46% (inactive)
22,CCOc1ccc(/C=C/C(=O)OCC(=O)c2ccccc2OC)cc1OC,23.7% (active)
23,CCOC(=O)Cn1c(-c2cccnc2Cl)nc2ccccc21,2.18% (inactive)
